Screening data: PubChem BioAssay, National Center for Advancing Translational Sciences (NCATS)
FBPA coupling cs: qHTS Assay for Inhibitors of Fructose-1,6-bisphosphate Aldolase from Giardia Lamblia: Coupling assay counterscreen; 0.67% of 290,000 active; activity change, negative = inhibition, % at 58.2 µM, hits read low; coupling enzyme system counterscreen, AmpLite Red fluorescence; in the data active = activity change below about -30%
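Activity here indicates interference with the coupling reaction, not aldolase inhibition. Compounds at 57.5 uM final met coupling enzymes for 10 min at RT; substrate and AmpLite Red detection followed, with a 525/598 nm fluorescence read after 20 min.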
TrxR1 substrate: qHTS Assay for Substrates of Mammalian Selenoprotein Thioredoxin Reductase 1 (TrxR1): qHTS | Thioredoxin reductase 1, cytoplasmic (Rattus norvegicus), O89049 | 0.01% of 390,000 active | purified TrxR1 substrate turnover, NADPH consumption readout | Potency, µM (titrated, usually from 114 µM), for inactives: top-dose activity change, negative = substrate turnover; note: potency is the fitted concentration of half-maximal effect; nearly all actives have a fitted effect of over 50% in size
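Rat TrxR1, dispensed at 90 nM, was prereduced with 400 uM NADPH (final) for 5 min at ~22 deg C, then incubated with compound 15 min before 400 uM selenite. A first-read NADPH fluorescence drop versus no-compound background flagged substrates.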
TrxR1 inh: qHTS Assay for Inhibitors of Mammalian Selenoprotein Thioredoxin Reductase 1 (TrxR1): qHTS | recombinant rTrxR1, NADPH fluorescence consumption, selenite substrate | AID 588453, 2011 | 1% of 390,000 active | Potency, µM (series often up to 114 µM), inactives show at the top dose activity change, negative = inhibition, hits mostly inhibitors; note: potency is the fitted concentration of half-maximal effect; nearly all actives have a fitted effect of over 65% in size
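Rat TrxR1 (90 nM in the dispensed reagent) was pre-reduced with 400 uM NADPH for 5 min at room temperature, then incubated with compound for 15 min. After 400 uM selenite was added, NADPH fluorescence (Ex 340/Em 450 nm) was followed for 8 min.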
RORgamma inh: qHTS for inhibitors of ROR gamma transcriptional activity | Nuclear receptor ROR-gamma (Mus musculus), P51450 | Drosophila S2 Gal4-RORgamma UAS-luciferase reporter, 20 h | Potency, µM (titrated, usually from 53.6 µM), inactives show at the top dose activity change, negative = inhibition, hits mostly inhibitors | 5.4% of 310,000 active; note: potency is the fitted concentration of half-maximal effect; nearly all actives have a fitted effect of over 60% in size
Target sequence (P51450 whole entry, looked up, the tested form may be a part): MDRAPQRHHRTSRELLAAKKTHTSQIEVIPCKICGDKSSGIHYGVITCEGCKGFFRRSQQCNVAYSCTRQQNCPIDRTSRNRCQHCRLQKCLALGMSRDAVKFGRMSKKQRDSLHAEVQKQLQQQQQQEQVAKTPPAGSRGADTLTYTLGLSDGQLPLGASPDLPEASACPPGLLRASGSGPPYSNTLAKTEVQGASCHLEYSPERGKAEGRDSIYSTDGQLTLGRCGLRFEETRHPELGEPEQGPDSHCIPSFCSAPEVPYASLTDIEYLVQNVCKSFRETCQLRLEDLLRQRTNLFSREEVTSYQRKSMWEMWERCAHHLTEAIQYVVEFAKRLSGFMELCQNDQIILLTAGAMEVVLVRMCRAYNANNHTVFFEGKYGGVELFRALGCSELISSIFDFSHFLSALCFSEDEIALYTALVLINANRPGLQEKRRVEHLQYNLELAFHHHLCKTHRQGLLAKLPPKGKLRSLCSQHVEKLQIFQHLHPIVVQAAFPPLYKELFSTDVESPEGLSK
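Using a luciferase readout, inhibitors were identified by reduced reporter activity in Drosophila cells coexpressing a copper-inducible Gal4–ROR gamma fusion and UAS-driven Photinus luciferase, incubated 20 hr after 700 uM copper sulfate.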
GALK inhibitor: qHTS Assay for Inhibitors of Human Galactokinase (GALK). Potency, µM (top dose mostly 57.5 µM), for the others: top-dose activity change, negative = inhibition, usual class: inhibitors. 0.007% of 270,000 active. Purified GALK, Kinase-Glo residual ATP luminescence. P51570; note: potency is the fitted concentration of half-maximal effect
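5 nM enzyme, 35 uM ATP, 100 uM galactose, 20 mM HEPES pH8.0, 5 mM MgCl2; 1 h RT; residual ATP by Kinase-Glo Plus luminescence, qHTS format.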
Gal4-VP16 FLuc: VP16 counterscreen qHTS for inhibitors of ROR gamma transcriptional activity; 3.5% of 310,000 active; Drosophila S2 Gal4-VP16 UAS-luciferase, luminescence, 20 h; AID 2546, 2010; Potency, µM (titrated, usually from 53.6 µM), without a hit: top-dose activity, negative = inhibition, most hits filed as inhibitors;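 note: Gal4-VP16 expression switched on by copper sulfate through the metallothionein promoter; potency is the fitted concentration of half-maximal effect; nearly all actives have a fitted effect of over 50% in size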
Numbers without * were called inactive; ? = inconclusive; · = not tested or not shown; [ ] = another dose, or the depositor's remark. Compounds with a hit are over-represented: about 5.9% of the library has one in this group of screens. Unless noted, calls come from the whole dose curve; as a rule, active = well fitted curve in the direction sought with a large enough effect; inconclusive = small, poorly fitted or top-dose-only effect, or another doubt; inactive = no such curve, though single readings can be large; an effect the other way counts as inactive or inconclusive. % is set by controls: 0 for no effect and ±100 for the full control effect.

SMILES | FBPA coupling cs | TrxR1 substrate | TrxR1 inh | RORgamma inh | GALK inhibitor | Gal4-VP16 FLuc
COc1ccc(CCN(C)C(=O)CCCN2C(=O)c3cccc4cccc(c34)C2=O)cc1OC | 0 | -1% | -4% | -8% | 4% | -12%
COc1ccc(Cl)c2sc(N3CCN(C(=O)C4=COCCO4)CC3)nc12 | · | -4% | -8% | · | · | ·
CC(=O)c1ccc(S(=O)(=O)Nc2ccc(-c3ccc(N4CCCCCC4)nn3)cc2)cc1 | · | -2%[57.1 µM] | 21%[57.1 µM] | · | · | ·
N/C(=N\c1nc2ccccc2o1)NC(=O)c1ccc(Cl)cc1 | 0 | 3% | 21% | 10µM* | 0% | ?
Cc1ccc(N/N=C(\Cc2nc3ccccc3[nH]2)c2ccccc2)cc1 | -5 | -3% | 79µM* | ? | -2% | ?
Cc1cc2ccccc2n1CCNC(=O)c1cccc(Br)c1 | · | -9% | 4% | · | · | ·
[O-]/C(=C(\C(=S)Nc1ccccc1F)[n+]1ccccc1)c1ccc(-c2ccccc2)cc1 | -1 | -5% | 6%[57.1 µM] | -25% | 14% | -10%
CN(C)c1ccc(C(=S)NC2CCCCC2)cc1 | 1 | -3% | ? | 8.9µM* | 2% | 3%
Nc1cc(S(=O)(=O)N2CCCCC2)ccc1Oc1ccc(Cl)cc1 | 0 | -5% | 29% | 11% | 1% | -19%
O=C(NCc1cccnc1)NC1(C(F)(F)F)Oc2ccc(Cl)cc2O1 (stereo not drawn) | 2 | -5% | -2% | 11µM* | 0% | ?
COc1ccc(C(O)C(CN2CCOCC2)c2ccccc2)cc1F (stereo not drawn) | 0 | -4% | -1% | 0%[0.365 µM] | 1% | ·
Cc1ccc(/C=N/NC(=O)c2ccoc2C)s1 | 2 | -21% | -21% | ? | 3% | ?
S=C1SCN(Cc2cccnc2)CN1Cc1cccnc1 | 4 | 4%[57.1 µM] | 0%[57.1 µM] | 0.63µM* | 0% | 5.6µM*
O=C(c1ccc(Cl)c(S(=O)(=O)N2CCCCC2)c1)N1CCCCC1 | -1 | 2% | 17% | -12% | 4% | 22%
Fc1ccc(Oc2nc(-c3ccccn3)nc3ccccc23)cc1 | 2 | -1% | 13%[57.1 µM] | 0.71µM* | · | 2.5µM*
CC(C)C(=O)NC(=S)N1CCc2ccccc21 | 0 | -15% | -31% | 8.9µM* | · | ?
Cc1ccc(C(c2nnnn2CCc2ccccc2)N2CCSCC2)cc1 (stereo not drawn) | -3 | 3% | 16% | 25% | 1% | -3%
O=C(Nc1nc2ccccc2s1)c1ccc(N2CCCCC2)c([N+](=O)[O-])c1 | -1 | -12% | -16% | 10µM* | -1% | ?
COc1ccc(S(=O)(=O)N2CCOCC2)cc1NC(=O)CSc1nnc(C2CC2)n1C | · | 0% | 33% | · | · | ·
O=C(CC(Nc1ccc(F)cc1)C(=O)OCC(=O)c1cccs1)c1ccccc1 (stereo not drawn) | -1 | -1% | 25µM* | -29% | 2% | ?
Cc1ccc(-c2cc(-c3cccs3)[nH]n2)c(O)c1 | 1 | 8%[57.1 µM] | 12%[57.1 µM] | 11µM* | 0% | ?
COc1ccc(Cc2[nH]n3c(=O)cc(C)nc3c2-c2ccccc2)cc1 | 4 | 3%[57.1 µM] | 10%[57.1 µM] | 11µM* | -3% | ?
Oc1c(Cl)cc(CN2CCCCC2)c2cccnc12 | -16 | · | · | 4.5µM* | -1% | 3.5µM*
O=C1c2cccc3cccc(c23)C(=O)N1CC1CCN(CC(O)COc2ccc3ccccc3c2)CC1 (stereo not drawn) | · | 5%[57.1 µM] | 29%[57.1 µM] | 27% | -6% | -9%
O=C(NCCN1CCOCC1)c1cccc(S(=O)(=O)N2CCCCC2)c1 | · | -15% | -10% | · | · | ·
SMILES | FBPA coupling cs | TrxR1 substrate | TrxR1 inh | RORgamma inh | GALK inhibitor | Gal4-VP16 FLuc
CS(=O)(=O)c1nc(-c2ccco2)cc(C(F)(F)F)n1 | 1 | · | · | 2.5µM* | -1% | 2.8µM*
O=C(N/N=C/c1ccc(-c2cccc(C(F)(F)F)c2)o1)c1cccc(F)c1 | -4 | -1% | 0% | 2µM* | -3% | 1.3µM*
Cc1ccc(S(=O)(=O)N2CCC(=O)N(CCOC(=O)Nc3ccc(F)cc3)CC2)cc1 | 0 | 0% | 12% | 42% | · | -7%
Cc1ccc(C2C3=C(CC(C)(C)CC3=O)Nc3onc(C)c32)cc1 (stereo not drawn) | 3 | 46%[57.1 µM] | -13%[57.1 µM] | -22% | -1% | 19%
Cc1cc(Cl)ccc1OCC(=O)NC(=S)Nc1ccccc1N1CCOCC1 | 2 | -9% | -10% | 4.5µM* | 3% | ?
Cc1ccc(Nc2nc(-c3c(C)nc4ccccn34)cs2)cc1 | 0 | -1% | -8% | 10µM* | 3% | ?
COc1ccc(N(CC(=O)NCc2ccccc2Cl)S(=O)(=O)c2c(C)n[nH]c2C)cc1 | · | -1% | 4% | 2% | -3% | 7%
CC(=O)C[C@H](O)CC(=O)[C@H]1OC(=O)[C@H](C)C/C=C\Cc2ccccc21 | · | -3% | -5% | · | · | ·
Cc1c(Cc2ccccc2)c(=O)oc2cc(OCC(=O)NC(Cc3ccc(Cl)cc3)C(=O)O)ccc12 (stereo not drawn) | 11 | 163% | -7% | -4% | · | -4%
CC1CN(c2ccc([N+](=O)[O-])cn2)CC(C)O1 (stereo not drawn) | 0 | 2%[57.1 µM] | -9%[57.1 µM] | -5% | -3% | 7%
CCCCn1c(N)c(C(=S)NC(=O)CC(C)C)c(=O)n(C)c1=O | -2 | 5% | 56µM* | 1.1µM* | 1% | 1.1µM*
COc1cccc(Cn2c(=O)c(-c3ccccc3)nc3cnc(N4CCN(C)CC4)nc32)c1 | 4 | · | · | 0% | · | -4%
Cc1cc(C)cc(Nc2c3c(nc4ncnn24)CCC3)c1 | 3 | -23%[57.1 µM] | 10%[57.1 µM] | ? | 3% | 13µM*
CCOc1ccc(-n2c(-c3ccco3)n[nH]c2=S)cc1 | 4 | 8%[57.1 µM] | -20%[57.1 µM] | 2.8µM* | -2% | ?
CC(C)(C)NC(=S)NC(C)(C)C | 1 | -3% | -19% | 11µM* | -1% | ?
Brc1ccc(-c2csc3[n+]2CCCCC3)cc1 | 2 | -3%[57.1 µM] | -2%[57.1 µM] | -7% | -1% | 0%
O=C(Nc1ccc(Br)cc1)c1ccc(F)c(S(=O)(=O)N2CCc3ccccc32)c1 | · | 1%[57.1 µM] | 8%[57.1 µM] | · | · | ·
CCS(=O)(=O)c1ccccc1C(=O)NC1CCCc2ccccc21 (stereo not drawn) | 2 | 5% | 35% | -11% | 0% | 5%
O=C(O)/C=C/C(=O)Nc1ccccc1C(=O)OCC(=O)c1ccc2c(c1)OCCO2 | 0 | 6%[57.1 µM] | 15%[57.1 µM] | 7.9µM* | 0% | 8.9µM*
